From PubChem BioAssay (NCATS)
Where “and” joins values, the source holds several entries; their conditions need not be identical. Identical values can stand only once. Records with an inconclusive call do not appear. Calls of active or inactive are those of the source. The call rests on the fitted dose curve; in most records, active means well fitted inhibition curve with a large enough effect; inconclusive means small, poorly fitted or top-dose-only effect; inactive means flat fitted curve, though single readings scatter.

How the values were obtained:
[1] = tested on: TAB165; assay: qHTS profiling for inhibitors of Plasmodium falciparum proliferation (AID 504749);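 further: 0% = DMSO vehicle and full inhibition = artemisinin control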; details: P. falciparum in erythrocytes, SYBR Green DNA, 72 h; series mostly up to 28.7 µM
Outline: (§1)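 Three-day growth assay of blood-stage parasites in erythrocytes (0.3% parasitemia, 2.5% hematocrit) at 37 C, 5% CO2, quantified by SYBR Green DNA staining after overnight detergent lysis.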

[2] = tested on: W2; assay: as above; details: P. falciparum in erythrocytes, SYBR Green DNA, 72 h; series mostly up to 28.7 µM
Outline: as §1

[3] = tested on: HACAT; assay: qHTS assay to identify novel small-molecules to repurpose for Merkel cell carcinoma treatment (AID 1296009); details: MCC and control cell lines, CellTiter-Glo viability, 72 h; at 44.8 µM (top of the series) unless noted
Outline: (§2)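 After compound transfer in DMSO, plates were kept 72 hr at 37 degree celsius. Luminescent ATP signal from CellTiter-Glo served as viability measure, normalized against DMSO and no-cell controls.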

[4] = tested on: HEK293T; assay: as above; details: MCC and control cell lines, CellTiter-Glo viability, 72 h; at 44.8 µM (top of the series) unless noted
Outline: as §2

[5] = tested on: MCC-13; assay: as above; details: MCC and control cell lines, CellTiter-Glo viability, 72 h; series mostly up to 46 µM
Outline: as §2

[6] = tested on: CRL-7250; assay: Cytotoxic Profiling of Annotated Libraries Using Quantitative High-Throughput Screening (AID 1296008); details: Five cell lines viability, CellTiter-Glo ATP luminescence, 48-72 h; max response: stronger effect = lower value; on max response: on the % scale 0 is the no-effect control and ±100 the full control effect
Outline: (§3)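 Cytotoxicity was measured as CellTiter-Glo ATP luminescence, read after 10 min at room temperature. Compound treatment of the cells lasted 48 or 72 hr at 37 degrees Celsius in a qHTS format.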

[7] = tested on: HaCat; assay: as above; details: Five cell lines viability, CellTiter-Glo ATP luminescence, 48-72 h; max response: stronger effect = lower value
Outline: as §3

[8] = tested on: KB-3-1; assay: as above; details: Five cell lines viability, CellTiter-Glo ATP luminescence, 48-72 h; max response: stronger effect = lower value
Outline: as §3

[9] = tested on: NIH3T3; assay: as above; details: Five cell lines viability, CellTiter-Glo ATP luminescence, 48-72 h; max response: stronger effect = lower value
Outline: as §3
Further: nearly all actives have a fitted effect of over 60% in size.

Cc1ncc([N+](=O)[O-])n1CCO
inactive: Potency [1] | Potency [2]

NC(=O)c1cccnc1
inactive: Potency [1] | Potency [2] | outcome [3] | outcome [4] | Potency [5]

CCCOc1ccc(C(=O)OCCN(CC)CC)cc1N
inactive: max response [6] -2.34% and -3.98% | max response [7] -1.58% and 2.22% | max response [8] -2.47% and 5.78% | outcome [9] | outcome [4] | Potency [5]
